Here are results for 40 compounds from PubChem BioAssay (EPA / NIEHS).

Calls of active or inactive are those of the source. How the source made its calls: active means hit-call score of the fitted dose curve at least 0.9, where 1 is the maximum; inactive means score below 0.9.

One may read the AC50 as the concentration at which the activity in the assay is half-maximal.

Read-out in this assay: Thyroid Hormone Responsive (THRSP), THRSP (gene 7069)
Put plainly: LTEA_HepaRG_THRSP: Life Technologies and Expression Analysis (LTEA) Assay for Thyroid Hormone Responsive (THRSP) using HepaRG (AID 2283536). The conditions noted are these: mRNA level, 48 h; actives raise or lower the signal. On the procedure: LTEA_HepaRG is a cell based, multiplexed-readout assay that uses HepaRG, a human liver cell line, with measurements taken at 48 hours after chemical dosing on a 96-well plate.LTEA_HepaRG_THRSP is one of 102 assay component(s) measured in the LTEA HepaRG cell culture assay. It is a marker of NR mediated metabolism.Data from the assay component LTEA_HepaRG_THRSP was analyzed into 1 endpoint. This assay endpoint, LTEA_HepaRG_THRSP, was analyzed with bidirectional fitting relative to DMSO as the negative control and baseline of activity. Using a type of inducible reporter, measures of mRNA induction for gain or loss-of-signal activity can be used to understand regulation of transcription factor activity. To generalize the intended target to other relatable targets, this assay endpoint is annotated to the growth factor intended target family, where the subfamily is NR mediated metabolism.
A total of 1060 chemcials from the ToxCast library were tested in eight-point concentration-response experiments. Cell culture and cytotoxicity assays were conducted at Thermo Fisher Scientific's Custom Services facility (Madison, WI). A single lot of human HepaRG cells (Thermo Fisher Scientific, Frederick, MD) was used for the cell culture experiments. 96-well format collagen type I coated plates of human HepaRG cells were prepared using established methods. Briefly, cryopreserved HepaRG cells were thawed, plated at a density of approximately 100,000 cells/well in HepaRG Thaw, Plate, and General Purpose media (HPRG770, Thermo Fisher Scientific), and incubated for 48 hours. 0.5% DMSO was selected as vehicle control to balance the requisite need of DMSO in HepaRG cultures to maintain differentiation (for example, baseline metabolism, proportions of hepatocytes vs. cholangiocytes), while enabling further hepatic receptor pathway activation (for example, PXR and CAR) in response to chemical exposure. 48 hours after plating, the culture medium was replaced with HepaRG Serum-Free Incudtion Media. Cells were exposed to each test chemical in duplicate and maintained in CO2 incubators for another 48 hours. Chemical plates were thawed to room temperature and 200x concentrations of treatment groups were prepared. 8-point conentration-reponse curves were made with the highest exposure at 100 uM, followed by half-log dilutions, all in 0.5% DMSO. Each test plate contained variouse controls, induction positive controls (1mM phenobarbital), cytotoxicity positive controls ([…] aflatoxin B1), vehicle controls (0.5% DMSO), and total lysis controls (0.5% DMSO). Cell morphology images were taken using an Essen IncuCyte FLR automated microscope, with six 96-well plates imaged in about 24 minutes. Images were captured and exported and JPEG files. Spent culture media was transfered to black-well plates for the LDH assay, and remaining media was sorted at -80 C for later use. Cells were treated with RLT buffer and frozen until shipped for gene expression analysis. Total RNA was isolated from the cell suspension in 75 uL of Buffer RLT (Qiagen, Germantown, MD 20874) by Quintiles/Expression Analysis (Durham, NC) using a custom isolation procedure. Total RNA from each plate well was transferred to a preamplification plate. Fluidigm's 96.96 Dynamic ArrayTM (Fluidigm, Amsterdam, the Netherlands) technology was used for gene expression analyses by quantitative reverse transcription polymerase chain reaction (qRT-PCR, performed by Quintiles/Expression Analysis, Durham, NC)89. Standard TaqManTM Assays (Applied Biosystems/ThermoFisher Scientific, Foster City, CA) were used to assess the expression of 93 genes selected based on their selectivity and sensitivity to important hepatic receptors known to be modulated by environmental chemicals; importance in human hepatocyte functionality; and hepatotoxicity. […]
For the compound `CC(C)CC(C)O` (stereo not given), the compound was called inactive. `C=CN1CCCC1=O`: the outcome was inactive. On to `CCCCN1C(=O)[C@@H]([C@H](O)C2CCCCC2)NC(=O)C12CCN(Cc1ccc(Oc3ccc(C(=O)O)cc3)cc1)CC2`, for which the concentration at half-maximal activity (AC50) was 1.27 µM (active). `CNC(C)=O`: the call was inactive. Same read-out and setting: with `O=c1[nH]cnc2c1ncn2[C@H]1CC[C@@H](CO)O1` the entry was “inactive”; with `CCCCOC(=O)c1ccccc1`, “inactive”. For `CCN(CC)C(=S)SSC(=S)N(CC)CC`, the compound was classed as inactive.

On to `Nc1ccn([C@@H]2O[C@H](CO)[C@@H](O)[C@@H]2O)c(=O)n1`, for which the compound was called inactive. On to `OC(CCl)CCl`, for which the compound was called inactive. On the same count and under the same terms, with `O=S1(=O)CCCO1` the entry was “inactive”; with `CCc1cccc(CC)c1N`, “inactive”; with `Cn1c(=O)c2[nH]cnc2n(C)c1=O`, “inactive”. For `Cc1ncc([C@@H](CCCCCCc2ccc3c(n2)NCCC3)CC(=O)O)cn1`, the call was inactive. Turning to `CCCOc1ccc(S(=O)(=O)N2CCN(CC)CC2)cc1-c1nc2c(CC)n(Cc3ccccn3)nc2c(=O)[nH]1`, the half-maximal activity concentration (AC50) is 50 µM (active). Regarding `CCCCCOC(C)=O`, the outcome was inactive. As for `COc1cc(C(C)C)c2c(c1)S(=O)(=O)N(COc1cc(=O)n3cccc(OCCN4CCCCC4)c3n1)C2=O`, the AC50 was 20.8 µM (active). On to `O=S(=O)(O)c1ccc(N=Nc2c(O)ccc3cc(S(=O)(=O)O)ccc23)cc1`, for which the call was inactive. Still for that read-out and setting: with `CCOc1ccc2[nH]cc(C(=O)NCc3ccccc3)c(=O)c2n1` the entry was “inactive”. The same measure, in the same setting: with `COS(C)(=O)=O` the entry was “inactive”; with `C[C@]12C=CC(=O)C=C1CC[C@H]1[C@@H]3C[C@@H](O)[C@](O)(C(=O)CO)[C@@]3(C)C[C@H](O)[C@@]12F`, “inactive”. As to `OC[C@H]1O[C@@](CO)(O[C@H]2O[C@H](CO)[C@@H](O)[C@H](O)[C@H]2O)[C@@H](O)[C@@H]1O`, the result was inactive. For `CC(C)c1nnc2ccc(-c3ocnc3-c3cc(F)ccc3F)cn12`, the AC50 was 9.92 µM (active). In the case of `CCc1ccc(O)c(C(C)(C)C)c1`, the compound was classed as inactive. Same read-out and setting: the same measure for `OC(Cn1cncn1)(Cn1cncn1)c1ccc(F)cc1F`: “inactive”.

As for `NNC(=O)c1ccncc1`, the compound was classed as inactive.

`O=C(NO)C1(NS(=O)(=O)c2ccc(Oc3ccc(F)cc3)cc2)CCOCC1`: the half-maximal activity concentration (AC50) was 78.1 µM (active). As for `c1ccc(C(O[C@@H]2CCCN(CCc3ccc4c(c3)OCO4)C2)c2ccccc2)cc1`, the compound was called inactive. Still for that read-out and setting: with `O=C(O)[C@H](O)[C@@H](O)C(=O)O` the entry was “inactive”; with `CCCCCCCCN(C)C`, “inactive”. As to `NC(=O)N(O)[C@@H]1COc2cc(OCc3ccccc3)ccc21`, the call was inactive. Still for that read-out and setting: with `CCCC(CCC)C(=O)O` the entry was “inactive”; with `Cn1cc[nH]c1=S`, “inactive”.

Consider `c1ccc2cc3ccccc3cc2c1`, for which the call was inactive.

Consider `Cc1nc(-c2ccccn2)ncc1C(=O)Nn1cc(C)c2cc(F)ccc21`, for which the call was inactive. In the case of `COCc1nnc(-c2ccc[n+]([O-])c2)n1-c1c(Cl)c(Cl)cc2[nH]c(=O)c(=O)[nH]c12`, the compound was classed as inactive.

With `CC[C@H](C)C(=O)O[C@H]1C[C@H](O)C=C2C=C[C@H](C)[C@H](CC[C@@H](O)C[C@@H](O)CC(=O)O)[C@H]21`, the AC50 is 21.9 µM (active). `CCOC(N)=O`: the outcome was inactive. Same read-out and setting: the same measure for `CCCCCCCC/C=C\CCCCCCCC(=O)OC[C@@H](O)[C@H]1OC[C@H](O)[C@H]1O`: “inactive”. In the case of `CCCCCCCCCC`, the result was inactive.

On to `O=C(O)c1cccc(C[C@@H]2COc3ccc(OCc4nc5cc(F)ccc5s4)cc3[C@@H]2O)c1`, for which the AC50 was 80.5 µM (active).
